# Data from PubChem BioAssay.
# Values joined by “and” are separate entries in the source; they are usually repeats but may differ in a detail not shown here. Identical values can stand only once. For part of these data: Entries with a potency or affinity are not part of this list. Where a structure was tested more than once in an assay, its records may differ in their call. Active and inactive are the calls of the source.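 How the source made its calls, unless noted: active means compounds whose cell count with miR-34 switched on is under 0.7 times the count with it off; inactive means the rest.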
# Experiments:
# [1] = polyglutamine-triggered caspase-3 activation inhibitors, cell-based (AID 1583); settings: polyglutamine-induced caspase-3 activation, cell assay; stronger effect = higher value;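 tested at 10 µM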
# [2] = suppressors of polyQ aggregation in yeast, 75Q-TubU reporter (AID 1593); settings: Yeast 75Q polyglutamine aggregation reporter
# [3] = rescue of polyQ-huntingtin neuronal dysfunction in worms, whole organism, C. elegans mechanosensory neurons, N-terminal huntingtin (AID 1599); settings: touch response, stronger effect = higher value
# [4] = inhibitors of mitochondrial cytochrome c release, biochemical, purified mitochondria (AID 1603); settings: stronger effect = lower value;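 further: mouse liver mitochondria challenged with calcium chloride; signal normalized to the plate average as 100%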
# [5] = inhibitors of polyQ protein aggregation (AID 1604); settings: polyglutamine-induced protein aggregation inhibition assay; stronger effect = higher value; tested at 2.5 µM
# [6] = enhancers of glutamate uptake in motor neurons, MN-1 cell line (AID 1612); settings: MN-1 motor neuron cells, stronger effect = higher value;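 further: tested at 1 µM final; 0% = mean of DMSO vehicle wells on each plate; positive means more glutamate uptake than control and negative means less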
# [7] = reducers of polyQ inclusions in PC12 cells, cell-based, NGF-treated PC12, GFPQ80 (AID 1614); settings: PC12 NGF-treated GFP-polyQ80 inclusion reduction;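 further: lower means fewer inclusions and 0 means no inclusions at all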
# [8] = suppressors of polyglutamine aggregation in yeast, 75Q-TubH (AID 1616); settings: S. cerevisiae 75Q-TubH polyglutamine aggregation suppression; stronger effect = higher value
# [9] = liver-stage malaria parasite growth inhibition, primary screen, cell-based, HepG2, luciferase luminescence, HepG2 viability (AID 624349; in the data active means parasite load remaining mostly below about 12%, no sharp cut-off; inactive means mostly above about 10%;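 further: 100% = mean of DMSO negative control wells on the same plate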); settings: P. berghei liver stage in HepG2, luciferase luminescence, concentration not given here; parasite load remaining: stronger effect = lower value; viability: measured here: HepG2 viability without parasites
# [10] = molecular target: 6-phosphogluconate dehydrogenase, decarboxylating (Homo sapiens) (UniProt P52209); test: 6PGD enzyme inhibitors, primary screen, biochemical, human, recombinant enzyme, NADPH absorbance (AID 1159550;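 active means at least 20% inhibition of 6-phosphogluconate dehydrogenase activity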); settings: recombinant 6PGD, NADPH absorbance 341 nm; at 10 µM; stronger effect = higher value
# Sequence of 6-phosphogluconate dehydrogenase, decarboxylating (Homo sapiens) (P52209 whole entry, looked up): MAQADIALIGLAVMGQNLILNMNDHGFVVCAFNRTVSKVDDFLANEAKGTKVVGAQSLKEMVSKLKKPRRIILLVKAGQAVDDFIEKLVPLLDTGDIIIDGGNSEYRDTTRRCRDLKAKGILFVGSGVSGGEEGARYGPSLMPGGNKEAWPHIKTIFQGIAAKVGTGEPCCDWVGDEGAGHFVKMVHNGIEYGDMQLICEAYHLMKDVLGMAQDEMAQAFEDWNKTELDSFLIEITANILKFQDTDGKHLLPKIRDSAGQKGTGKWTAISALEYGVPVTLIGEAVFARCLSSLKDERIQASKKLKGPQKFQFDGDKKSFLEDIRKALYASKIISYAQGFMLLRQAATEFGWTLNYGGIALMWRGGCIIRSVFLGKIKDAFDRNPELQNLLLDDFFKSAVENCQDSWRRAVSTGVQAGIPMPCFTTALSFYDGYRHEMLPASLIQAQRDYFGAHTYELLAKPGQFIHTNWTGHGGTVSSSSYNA
# [11] = differential killing of epithelial or mesenchymal cells, primary screen, imaging, PC-3E GFP, TEM4-18 mCherry, co-culture (AID 1345086;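 active means compounds killing one labelled cell type while sparing the other, by normalised counts and ratio limits, not self-fluorescent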;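 on all read-outs here: cells exposed to compound for 72 h before imaging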;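 on red/green cell ratio (normalised): normalised mesenchymal count divided by normalised epithelial count so high means epithelial killing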); settings: imaging cell counts, at 1 µM; for red/green cell ratio (normalised): actives lie on both sides, counts scaled to control wells, 1 = unselective
# [12] = sensitizers of A549 cells to miR-34 induction, primary screen, imaging, A549 dox-inducible miR-34, nuclei and caspase counts (AID 1347080); settings: A549 miR-34 inducible, Hoechst nuclei count, 48 h
# [13] = survival rescue of mitochondrial mutant cells in low glucose, primary screen, MELAS cybrids, Rieske KO mouse fibroblasts, CellTiter-Glo (AID 1508586;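 active means mean z-score across replicates of 1.96 or higher in either the MELAS or the Rieske mutant cell line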;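 further: z relative to plate mean and SD of compound and empty wells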)
# [14] = molecular target: NAD(+) hydrolase SARM1 (Homo sapiens) (UniProt Q6SZW1); test: SARM1 TIR NADase inhibitors, cell lysate, NAD-Glo luminescence (AID 1508614;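 active means compound whose remaining NAD level is above about 45 nM, limit read from the data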); settings: SAM-TIR HEK293T lysate NADase, at 1 µM, stronger effect = higher value
# Sequence of NAD(+) hydrolase SARM1 (Homo sapiens) (Q6SZW1 whole entry, looked up, the tested form may be a part): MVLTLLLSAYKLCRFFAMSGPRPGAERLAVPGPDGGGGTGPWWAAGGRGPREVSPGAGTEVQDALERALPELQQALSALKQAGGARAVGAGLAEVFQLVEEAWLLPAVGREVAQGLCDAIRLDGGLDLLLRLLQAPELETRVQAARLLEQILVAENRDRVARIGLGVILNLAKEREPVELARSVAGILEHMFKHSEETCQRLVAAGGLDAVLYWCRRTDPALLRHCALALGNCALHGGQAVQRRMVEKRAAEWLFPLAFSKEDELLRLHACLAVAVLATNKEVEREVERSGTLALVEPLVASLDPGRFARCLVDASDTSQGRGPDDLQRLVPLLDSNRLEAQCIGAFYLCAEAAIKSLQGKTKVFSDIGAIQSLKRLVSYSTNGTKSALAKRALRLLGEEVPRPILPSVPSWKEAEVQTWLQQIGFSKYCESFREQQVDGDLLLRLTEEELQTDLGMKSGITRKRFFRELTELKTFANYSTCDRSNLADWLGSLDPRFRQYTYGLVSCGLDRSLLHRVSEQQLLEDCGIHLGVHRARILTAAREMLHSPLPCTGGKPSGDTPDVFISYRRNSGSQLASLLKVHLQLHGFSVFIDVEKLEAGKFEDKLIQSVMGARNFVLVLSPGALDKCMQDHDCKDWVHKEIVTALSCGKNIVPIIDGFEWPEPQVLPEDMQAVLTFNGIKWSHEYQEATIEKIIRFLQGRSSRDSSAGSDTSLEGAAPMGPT
# [15] = molecular target: Mitogen-activated protein kinase 7 (Homo sapiens) (UniProt Q13164); test: ERK5 transactivation activators in reporter cells, primary screen, cell-based, HTS (AID 1508626;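 active means luciferase signal above three times the same-plate solvent-only control wells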;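 further: luciferase driven by Gal4-ERK5 fusion binding five Gal4 sites before minimal TATA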); settings: HeLa Gal4-ERK5 transactivation, 18 h, at 5 µM, stronger effect = higher value
# Sequence of Mitogen-activated protein kinase 7 (Homo sapiens) (Q13164 whole entry, looked up, the tested form may be a part): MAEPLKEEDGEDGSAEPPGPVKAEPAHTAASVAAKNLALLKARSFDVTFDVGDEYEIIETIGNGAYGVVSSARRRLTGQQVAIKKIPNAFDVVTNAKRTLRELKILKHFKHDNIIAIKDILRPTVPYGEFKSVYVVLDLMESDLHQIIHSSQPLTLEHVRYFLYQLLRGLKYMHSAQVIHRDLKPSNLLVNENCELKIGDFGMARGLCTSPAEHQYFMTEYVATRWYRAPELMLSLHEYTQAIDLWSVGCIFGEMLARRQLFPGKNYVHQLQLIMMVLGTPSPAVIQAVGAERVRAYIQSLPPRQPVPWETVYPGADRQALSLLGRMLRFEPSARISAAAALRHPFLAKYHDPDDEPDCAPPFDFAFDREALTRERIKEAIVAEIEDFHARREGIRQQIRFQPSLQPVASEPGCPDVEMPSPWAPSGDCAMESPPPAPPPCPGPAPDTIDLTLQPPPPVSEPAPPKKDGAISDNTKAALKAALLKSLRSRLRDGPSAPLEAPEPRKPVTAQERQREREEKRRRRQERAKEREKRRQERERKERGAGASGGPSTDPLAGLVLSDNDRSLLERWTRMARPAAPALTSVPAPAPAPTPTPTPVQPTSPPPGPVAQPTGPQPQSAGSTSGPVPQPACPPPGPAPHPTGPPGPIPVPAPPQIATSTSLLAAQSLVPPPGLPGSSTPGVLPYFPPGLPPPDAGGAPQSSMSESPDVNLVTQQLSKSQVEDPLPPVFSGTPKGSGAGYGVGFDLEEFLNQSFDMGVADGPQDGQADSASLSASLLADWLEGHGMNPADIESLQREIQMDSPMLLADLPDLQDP
# [16] = circadian clock period modulators, cell-based, LOPAC library, luminescence reporter (AID 2774; call rule not given here;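 further: values are relative to mean of DMSO wells on each plate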); settings: circadian reporter cells, at 7 µM, actives lie on both sides
# [17] = phospholipid biosynthesis inhibitors in animal cells, primary screen, cell-based, LOPAC library, screen 4 (AID 1347384; call rule not given here); settings: phospholipid biosynthesis inhibition screen, at 10 µM
# [18] = viability rescue of complex I mutant cybrids, primary screen, cell-based, galactose medium, ATP luminescence (AID 1645843;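 active means z-score of at least 1.8 in each of two replicates, scored against plate mean and spread of sample wells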;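 further: positive z means more ATP and so rescue of galactose-driven cybrid death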); settings: complex I mutant cybrid cells, 72 h, stronger effect = higher value
# [19] = measured here: epithelial PC-3E GFP cell survival
# [20] = measured here: mesenchymal TEM4-18 mCherry cell survival
# [21] = stronger effect = lower value, cell number ratio, induced over uninduced
# [22] = measured here: relative caspase fold change +Dox/-Dox
# [23] = measured here: total cells with miR-34 induction, stronger effect = lower value
# [24] = measured here: total cells without miR-34 induction
# [25] = MELAS cybrid survival, CellTiter-Glo 48 h, stronger effect = higher value
# [26] = Rieske KO mouse fibroblast survival, CellTiter-Glo 72 h
smiles,measurement,setting,value
CC[C@H]1OC(=O)[C@H](C)[C@@H](O[C@H]2C[C@@](C)(OC)[C@@H](O)[C@H](C)O2)[C@H](C)[C@@H](O[C@@H]2O[C@H](C)C[C@H](N(C)C)[C@H]2O)[C@](C)(O)C[C@@H](C)C(=O)[C@H](C)[C@@H](O)[C@]1(C)O,inhibition,[1],-6% and 7.62% and 29.3%
same,score,[2],1 and 1.46 and 0.46
same,rescue above control,[3],2.19 and 2 and 0.57
same,cytochrome c release ratio,[4],1.13 and 0.65 and 0.96
same,inhibition of aggregation,[5],76.2% and 28.2% and 15.7%
same,glutamate uptake change,[6],-4.4% and 1.02% and 35.1%
same,inclusion score,[7],2
same,aggregation suppression score,[8],0.915 and 1.27 and 0.716
same,parasite load remaining,[9],44.8% (inactive) and 99.9% (inactive) and 62.2% (inactive)
same,viability,[9],44.6% and 74.8% and 115%
same,inhibition,[10],2.57% (inactive) and -12% (inactive)
same,red/green cell ratio (normalised),[11],1.08 (inactive) and 0.76 (inactive)
same,normalised cell number,[11]; [19],0.96 and 0.98
same,normalised cell number,[11]; [20],1.03 and 0.74
same,fold change,[12]; [21],0.923 (inactive) and 0.889 (inactive) and 0.914 (inactive)
same,fold change,[12]; [22],0.947 and 1.27 and 1.04
same,cell count,[12]; [23],7930 and 8750 and 10800
same,cell count,[12]; [24],8590 and 9850 and 11800
same,z-score,[13]; [25],-0.415 (inactive)
same,z-score,[13]; [26],-0.471
same,remaining NAD,[14],85 nM (active) and 10 nM (inactive)
same,luciferase signal,[15],60 AU (inactive)
COc1cc(/C=C/C(=O)O)ccc1O,parasite load remaining,[9],186% (inactive)
same,viability,[9],69.3%
same,inhibition,[10],3.09% (inactive)
same,red/green cell ratio (normalised),[11],1.05 (inactive)
same,normalised cell number,[11]; [19],1
same,normalised cell number,[11]; [20],1.05
same,luciferase signal,[15],48 AU (inactive)
O=C(O)/C=C/c1ccc(O)c(O)c1,period change,[16],0.055 h (inactive)
same,inhibition,[10],7.04% (inactive)
same,red/green cell ratio (normalised),[11],1.06 (inactive)
same,normalised cell number,[11]; [19],1
same,normalised cell number,[11]; [20],1.06
same,fold change,[12]; [21],0.967 (inactive) and 0.99 (inactive)
same,fold change,[12]; [22],2.48 and 1.11
same,cell count,[12]; [23],10100 and 5830
same,cell count,[12]; [24],10400 and 5890
same,outcome,[17],inactive
same,luciferase signal,[15],32 AU (inactive)
same,z-score,[18],-0.81 (inactive)
OCC(O)C(O)C(O)CO (configuration not stated),inhibition,[10],-9.83% (inactive)
same,red/green cell ratio (normalised),[11],1.02 (inactive) and 0.91 (inactive)
same,normalised cell number,[11]; [19],0.96 and 1.18
same,normalised cell number,[11]; [20],0.97 and 1.07
same,fold change,[12]; [21],0.884 (inactive)
same,fold change,[12]; [22],0.816
same,cell count,[12]; [23],9100
same,cell count,[12]; [24],10300
same,z-score,[13]; [25],-0.33 (inactive)
same,z-score,[13]; [26],0.446
same,luciferase signal,[15],36 AU (inactive)
NC[C@H]1O[C@H](O[C@H]2[C@H](O)[C@@H](O[C@H]3O[C@H](CO)[C@@H](O)[C@H](N)[C@H]3O)[C@H](N)C[C@@H]2N)[C@H](N)C[C@@H]1O,parasite load remaining,[9],155% (inactive) and 39.4% (inactive) and 27.1% (inactive)
same,viability,[9],107% and 98% and 71.5%
same,inhibition,[10],-0.0775% (inactive)
same,red/green cell ratio (normalised),[11],1.17 (inactive)
same,normalised cell number,[11]; [19],0.88
same,normalised cell number,[11]; [20],1.03
same,fold change,[12]; [21],0.865 (inactive) and 0.994 (inactive) and 0.887 (inactive)
same,fold change,[12]; [22],1.22 and 2.22 and 1.69
same,cell count,[12]; [23],8760 and 12000 and 9090
same,cell count,[12]; [24],10100 and 12100 and 10300
same,z-score,[13]; [25],0.333 (inactive) and -0.0714 (inactive)
same,z-score,[13]; [26],0.434 and -0.898
same,remaining NAD,[14],22 nM (inactive)
same,luciferase signal,[15],84 AU (inactive)
same,z-score,[18],0.605 (inactive)
OCc1ccccc1O[C@@H]1O[C@H](CO)[C@@H](O)[C@H](O)[C@H]1O,inhibition,[1],-10.9%
same,score,[2],1.23
same,rescue above control,[3],-13.2
same,cytochrome c release ratio,[4],0.94
same,inhibition of aggregation,[5],25.2%
same,glutamate uptake change,[6],-4.1%
same,inclusion score,[7],2
same,aggregation suppression score,[8],1.3
same,parasite load remaining,[9],107% (inactive) and 32.5% (inactive)
same,viability,[9],66.8% and 91.3%
same,inhibition,[10],16.9% (inactive)
same,red/green cell ratio (normalised),[11],0.91 (inactive)
same,normalised cell number,[11]; [19],0.63
same,normalised cell number,[11]; [20],0.57
same,fold change,[12]; [21],0.934 (inactive)
same,fold change,[12]; [22],2.93
same,cell count,[12]; [23],12100
same,cell count,[12]; [24],13000
same,remaining NAD,[14],10 nM (inactive)
same,luciferase signal,[15],72 AU (inactive)
